Reference: PubChem BioAssay AID1347426 (Functional Genomics Laboratory (NCATS/FGL), 2020)
Out of some 31,000 sequences screened, about 1,400 (4.5%) were called active. Shown is part of a subset that was picked to be rich in actives. Values without a mark were called inactive.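 Rule for the calls: active = median seed-adjusted z-score above 1 or below -1; inactive = the rest.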

test: Novel Modifiers of Survival Motor Neuron (SMN) Protein: Gene Identification via Genome-wide siRNA Screen; conditions: HEK293T SMN2-luciferase reporter, siRNA knockdown, 72 h; actives lie on both sides;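 note: luminescence tracks full-length SMN protein made from the SMN2 reporter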
Summary of the method: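 Luciferase signal, proportional to full-length SMN made from an SMN2 cDNA reporter in stable HEK293T cells, was read 72 h after siRNA reverse transfection. Values were expressed as MAD scores after non-targeting-control normalization and log10 conversion; seed analysis flagged off-targets.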

Row | Sequence | median seed-adjusted z-score
1 | GUACCAGUCCAGUCCAUGATT against CDKN2D | -0.455
2 | CCACCUUCAAUAUCGAGUUTT against DRD3 | 0.0447
3 | GCUCUUUGCCGUUUCUAAUTT against SLC29A2 | -0.0569
4 | CCAUUCUUCUAGCAACUGATT against DDX47 | -0.398
5 | GCAACUUGUGAAUCUAGGATT against VCAM1 | 0.19
6 | ACUCCUACAUGUACAUUCUTT against KCNE3 | -1.33 (active)
7 | GGUGAUCACCAAGAUCAAATT against ADCY3 | -0.294
8 | CAAGCCCUCUGAAACAGUUTT against ADRA1A | -1.06 (active)
9 | GGACAGACACGUCAGCAAATT against TMEM171 | 0.278
10 | GGAGUUUGCGUUUGAGGUATT against PLCD1 | -0.0473
11 | GCUUUGUGAACGACAAUUATT against RABGGTB | -0.856
12 | GGCGGAGUAUGGAAAGUUATT against UBE2H | 0
13 | CCUACAAUGUGGUGCAUAUTT against DYRK4 | -0.824
14 | GAAAUUUCUUAGGAACUCATT against ADH1B | 0.325
15 | GGAGUUCAUCCGUCAAGUUTT against BIRC3 | -0.644
16 | GAACUGUCGGCGGAACAUUTT against MFAP3L | 1.03 (active)
17 | GCUAAGAAGAGAUAAUGAATT against MLKL | 0
18 | GGAGGUCUCAAGUUCAACATT against LENG8 | -0.00539
19 | GGUUGGAUGCUAUAUACCATT against ROS1 | -0.0561
20 | GCAGAAGACUAGAGAGACUTT against ABCC5 | 0.00533
21 | CAAUCUAACUUUUCGGACATT against CLCA2 | 0.669
22 | GGGUCCUGUUCAUAAAGGATT against KCTD10 | -0.506

Row | Sequence | median seed-adjusted z-score
23 | AAGUCUCAUUCGUGGUUGATT against ST6GALNAC6 | 0.367
24 | CAGCUAUACAGGAAUUAUUTT against SLC25A16 | 0.0479
25 | GGUUUGUCCCUUCGCUAUATT against LRRTM3 | -0.0808
26 | GCAAGAUCCCAAAUCAGCATT against ADAT1 | 0.404
27 | GCAAGAUAGCUCAACCCAATT against ADAMTS12 | -0.0721
28 | UCCACUGCCCAAUAAAUAUTT against PYDC1 | -1.44 (active)
29 | GGUGCUACAUCCUAGAGAATT against SULF2 | -0.109
30 | GCCUUAAGGUAUUCGUGUATT against EXTL1 | 0
31 | CCACCGAGCUAACAUCUGATT against MFAP3L | 1.03 (active)
32 | GAAUCCACCUUCGACCUGATT against HMX1 | 1.3 (active)
33 | GAGACAGCCUGAUGGAGAATT against STC1 | -1.36 (active)
34 | GUUCAUCCCUUAUUCGACATT against ZNF215 | 0.485
35 | CGAGGACACUCAAACGGAUTT against TAF7L | -0.14
36 | CCUGCCCAGAGAUACGAAATT against SMURF1 | -1.4 (active)
37 | GGCUGUACUUCGUCAUGGATT against PRKCA | -0.249
38 | AGAUAACUGGAAAAUGUCUTT against SLC22A18AS | 0.0382
39 | GCAAUAGUCCCAAAAGCAATT against CD6 | -0.33
40 | CGAAUCAUUUGGGAAUUGATT against IDH1 | 0.421
41 | GGACGAUCACUGUUGUGCATT against RBM22 | 0.0259
42 | GGAAUGCACCCAGAUCAAATT against TFAP2D | 0
43 | GGAUGAUCGUGACAAGUUUTT against ATP1B3 | -0.225
44 | CCACUUACCCUCAAAGAAATT against SLC4A5 | 1.3 (active)

Row | Sequence | median seed-adjusted z-score
45 | GGACCUUGUUAACAGUGGATT against APOBEC1 | -0.323
46 | GAAUAAUGCUUAUGCUAGATT against CLIC6 | -0.00828
47 | GCAUCAAUGUACCUCCACATT against ETV4 | -0.186
48 | GCAUCACCCAAGUAGUUAUTT against SFXN2 | 0.365
49 | GCUUUGGAAGAAUACGUUATT against NR2F2 | 0.129
50 | GCAUCGCUGUAGGUUUUGATT against THBS2 | -0.721
51 | CACCAGGUCUGGAUAUUGATT against SF3A1 | -1.09 (active)
52 | GCCGUUUAAUACCCGAUGATT against RNF125 | 0.204
53 | GGUUUUUCCGCCAACUAGATT against CAPS | -1.25 (active)
54 | CCACUUCAAGAAAACUUCATT against ZSCAN22 | 0.277
55 | CCUUUGCCCUGUUCAAGGATT against CYP17A1 | -1.39 (active)
56 | GGUGCUCUCGGUUGCACAATT against U2AF1 | 2.08 (active)
57 | CAUUCCCUGUUGUAAUCAATT against MDH1 | -0.154
58 | GCAUAACUGUAGACUACAATT against ADAM32 | 1.75 (active)
59 | GCAAAUGUCAGAGAUUGAATT against SFXN5 | 0
60 | CAGACGUGAUGACAAGAUUTT against S100A7 | -0.253
61 | UAUGAGUUGUUGUUGGGAATT against NSUN5 | 0.118
62 | GCAUACAUCAUGACCGUCATT against DUSP22 | 0
63 | GGCUAGCUGAUAUCAGUUUTT against DDX31 | 0.0144
64 | GCAACAUCGUGUUCUUGAATT against GAL3ST1 | 0.263
65 | GAUAGUGACAGGUUAAUGATT against TIGD6 | -0.443
66 | GCUUACGGCUUGUACCUGATT against SFRS17A | -0.389

Row | Sequence | median seed-adjusted z-score
67 | GAUACGUUCUGCAAUGUUATT against EPYC | 0.00264
68 | GCAUCUAAAGAGCUACAGATT against ZNF584 | 0.172
69 | CGAGUGAAAGAAUCAAUAUTT against OXSR1 | -0.0682
70 | CCACGGCUGCAACAUCUUUTT against PDE2A | -0.2
71 | CUGUUUAAGCGAUGACAAATT against CFL2 | -0.148
72 | UCAUAAUUAUCUCACCAGATT against MEOX2 | 1.36 (active)
73 | GACUUUGCAUUUCCUAGUATT against HSPA1A | -0.833
74 | GUCUGAAUGUCGAAGAGAATT against G3BP1 | -0.593
75 | CGGAUGCACAAGCUAAAUATT against BHLHA15 | -0.199
76 | GCAGAACUGACAGUCGAUATT against DMTF1 | 0.396
77 | GAAUUAACUUCAUGGUGAATT against PPM1K | 0.154
78 | GCAUCAUCCAGAGACUGCATT against CCL19 | 0.0364
79 | AAAGCGCAAUUGGUGGUAATT against DYNLT1 | 0.764
80 | GCAGGUACAUGUCUUGUCUTT against SPRY2 | 0.148
81 | GAGUGUGACUGGUAAAGUUTT against SMNDC1 | -1.54 (active)
82 | CACCCUAAUGGAUACAGCUTT against NTSR2 | -0.125
83 | CCUUCGAGCUGCUAUUAAUTT against TLR10 | -0.363
84 | GCCUCACGUUUGUCAGUAUTT against WNK3 | -0.466
85 | CGAUGUCAGUUUCUAGUAATT against USP42 | -0.0125
86 | GUGGGAGUCGGGACAUAUATT against MAFK | 1.73 (active)
87 | CACUGACUAUUAUCAUUCATT against WHSC1L1 | -0.283
88 | GCAUAAAUGAAAUCUCGGATT against ZMYND8 | -0.065

Row | Sequence | median seed-adjusted z-score
89 | GAGUCGUUGUCCAUCUUAATT against SR140 | 1.16 (active)
90 | GGGCAAAGCGAAACGCAAATT against ZNF536 | -0.295
91 | GGACUUACGUGGAAGUAGATT against PLCB1 | 0.0735
92 | ACCGUAUUCCUAUAUCUCATT against FOXA3 | 0.128
93 | GUGCAUAAGUGUUAGGGAATT against SLC17A2 | 0.141
94 | CCCUGUCUGUGAAGCAUGATT against TXNDC2 | -1.29 (active)
95 | CGACAGUCUUGCUGAAAAATT against NOTO | -0.193
96 | GGAUCUUCGUGAAGUAUUUTT against TRA2A | -0.187
97 | GGGCUGCAAGUGGAAUUCATT against NR1H3 | 0.426
98 | GGAAGUGCCCAGUGACUUATT against SLPI | 0.274
99 | GCAAGACAACCAUUCUGUATT against ARF4 | 0.346
100 | GUUUCACCAUCGUUCGUGATT against PROKR2 | 0.328
101 | CAACCAUAGUUAAAGUUAATT against TCP1 | -1.02 (active)
102 | CAUCUUCAGUCUGUACAAATT against KIR2DL5B | 1.72 (active)
103 | GUUUUGACCCUAUAGUUUATT against P2RY5 | 0.0278
104 | GGGUCGACCUAUUUCCGAATT against DYSF | -0.23
105 | GAUGAGUGCUGCUUCCGGATT against IGF1 | 0.559
106 | CACUAAGAGAAAAUCUGAATT against GALNT13 | -0.0149
107 | GUGCAUGUAUGAAGCCGAATT against NDUFB10 | -0.39
108 | CACCUAUAGUGACGAUAUATT against MEP1B | 1.46 (active)
